# Assay results published in PubChem BioAssay AID2314 (National Center for Advancing Translational Sciences (NCATS), 2010).
# About 37,000 (12%) of roughly 300,000 compounds were called active. The sample holds actives, similar compounds and a random draw of the others, so the mix is not that of the screen. Unmarked numbers belong to inactive results. Rule as the data show it: active = max response mostly above about 13% (no sharp cut-off); inactive = mostly below about 14%.
# Assay: Cycloheximide Counterscreen for Small Molecule Inhibitors of Shiga Toxin; also: read at 38.3 µM for the half of the compounds with a filed dose; 0% is about no effect
# Conditions: cell reporter, cycloheximide protein synthesis inhibition counterscreen; hits give high values
row,Structure (SMILES),max response
1,O=C(COC(=O)CNC(=O)c1ccco1)Nc1ccc(F)cc1,-3.97%
2,Nc1nc(SCCOc2ccccc2)n[nH]1,10.5%
3,CSc1ccc(S(=O)(=O)N2CCC(C(=O)NCc3ccncc3)CC2)cc1,-2.48%
4,NC(=O)c1sc2nc3c(c(-c4ccccc4)c2c1N)CCC3,-2.08%
5,CCCOc1ccc(/C=N/NC(=O)C2CC2)c(OCCC)c1,1.32%
6,C/C(=N\Nc1nncc2ccccc12)c1ccc(Cl)c([N+](=O)[O-])c1,17.3% (active)
7,Cc1ccc(N=Cc2c(O)cc(C)oc2=O)c(C)c1,-0.907%
8,CCOC(=O)C1(CCOc2ccccc2)CCN(Cc2cc(OC)cc(OC)c2)CC1,-1.48%
9,O=C(CCOc1ccccc1)NCc1ccccc1,-2.09%
10,Cc1ccc(C2=N/C(=C\c3ccc(OS(=O)(=O)c4ccc(C)cc4)cc3)C(=O)O2)cc1,0.746%
11,C/C(=N\NC(=O)OC(C)(C)C)c1ccc[nH]1,42.4% (active)
12,O=C(Nc1ccc(C2CC2(Cl)Cl)cc1)c1cccc([N+](=O)[O-])c1 (stereo not given),40.2% (active)
13,Cc1cccc(C(=O)Nc2nnc(Cc3c[nH]c4ccccc34)s2)c1,3.09%
14,CC(C)N(Cc1nc(-c2ccc3c(c2)OCO3)no1)CC1CCC(=O)N1 (stereo not given),1.08%
15,COC(=O)C1(CCSC)NC(c2ccc(OC)cc2OC)C2C(=O)N(c3cccc(C(C)=O)c3)C(=O)C21 (stereo not given),-3.66%
16,C=CCn1c(SCc2cccc(F)c2)nc2cc(C(=O)N3CCC(C(N)=O)CC3)ccc2c1=O,-5.75%
17,Brc1ccccc1C1N=C(c2ccccc2)NO1 (stereo not given),46.9% (active)
18,CCc1ccc(-c2nn(-c3ccccc3)cc2CSC(=N)N)cc1,-12.4%
19,COc1ccc(CC(=O)Nc2ccccc2NC(=O)c2ccco2)cc1OC,6.8%
20,CSc1ccccc1NC(=O)c1cc(Cl)sc1Cl,2.39%
21,CC(Oc1ccc(-c2ccccc2)c(F)c1)c1ccn(S(=O)(=O)c2cccc3ccccc23)n1 (stereo not given),-1.64%
22,CC(=O)NC(CC(=O)Nc1cccc(S(=O)(=O)N2CCCC2)c1)c1ccccc1 (stereo not given),-2.18%
23,Cc1ccc2nc3c(cc(C(=O)NCCc4ccccc4)c(=N)n3CC3CCCO3)c(=O)n2c1 (stereo not given),-3.51%
24,Cc1cc(C)nc(NS(=O)(=O)c2ccc(N3C(=O)C4CCCCC4C3=O)cc2)n1 (stereo not given),1.2%

row,Structure (SMILES),max response
1,Cc1ccc(CC2(O)CCN(CCOc3ccc(O)cc3)CC2)cc1,4.37%
2,CC(=O)OC(C(=O)NCCc1ccccc1)c1cccnc1 (stereo not given),-0.715%
3,COc1cccc(-c2nc3cc(C)ccc3o2)c1,47.1% (active)
4,Cc1ccc(Cn2cc(C(=O)NN)c(=O)c3ccc(F)cc32)cc1,-3.85%
5,COc1ccccc1OCCNC(=O)c1cc([N+](=O)[O-])cc([N+](=O)[O-])c1,6.58%
6,O=[N+]([O-])c1ccc(N=Cc2c(O)ccc3ccccc23)cc1,-1.91%
7,CCOc1ccc(N/C=C/C(=O)c2cc(OC)c(OC)c(OC)c2)cc1,3.1%
8,CCOC(=O)N1CCN(CC(=O)Nc2cc(C)nn2-c2nc3ccccc3s2)CC1,2.1%
9,CS(=O)(=O)Nc1cccc(C2=NN(S(=O)(=O)c3ccccc3)C(c3cccs3)C2)c1 (stereo not given),-3.68%
10,CCOC(=O)C1CN(S(=O)(=O)c2ccc(F)cc2)C1,1.16%
11,CC1(C)CC(=O)C/C(=N\NC(=O)c2cccs2)C1,1.56%
12,CCc1ccc(NC(=O)N2CCN(c3ccccc3)CC2)cc1,12%
13,Oc1c(C=Nc2cccc3nsnc23)ccc2ccccc12,16.7% (active)
14,O=S(=O)(Nc1ccccc1Br)c1cccs1,-5.92%
15,COc1ccc2[nH]c(C(=O)Nc3ccccc3Cl)cc2c1,36.2% (active)
16,COc1ccc(NC(=O)CSCc2ccc([N+](=O)[O-])cc2)cc1OC,-3.9%
17,O=C(Cn1cc(-c2nnnn2-c2ccc(Cl)cc2)c(=O)c2ccccc21)c1ccccc1,-5.16%
18,CCC(C)[C@H](NC(=O)N1CCn2c1nc1ccccc12)C(=O)NCc1ccc(OC)cc1 (stereo not given in full),7.87%
19,O=C(Nc1cccc2ccccc12)c1onc2c1CCCC2,43.2% (active)
20,CNC(=O)c1csc(Cc2c(Cl)sc3ccc(Cl)cc23)n1,-2.08%
21,CC1CCN(C(=O)c2ccc(S(=O)(=O)Cc3cc(F)ccc3F)c([N+](=O)[O-])c2)CC1,0.662%
22,COc1ccc(C(=O)NCC(=O)N/N=C/c2cccnc2)cc1,-4.37%
23,COc1ccc(/C=C/c2noc(-c3ccccc3OC(C)=O)n2)cc1,19% (active)
24,COc1ccccc1NC(=O)Nc1nnc(Cc2ccc(F)cc2)s1,-1.91%

row,Structure (SMILES),max response
1,COc1cc(OC)c(C(=O)NCc2ccc3c(c2)OCO3)cc1OC,-1.06%
2,O=C(Nc1cccc([N+](=O)[O-])c1)c1ccc2c(c1)OCO2,36.2% (active)
3,CC(=O)Nc1ccc(Nc2ncnc3c2nnn3Cc2ccccc2Cl)cc1,-1.15%
4,Cc1ccn2cc(-c3nonc3C)cc2c1,11.7% (active)
5,O=C(CCC(=O)Nc1ccccc1)N/N=C/c1ccccc1F,25.1% (active)
6,Cc1ccc(C)c(NC2=NCC(=O)N2c2ccc3c(c2)OCCO3)c1,17.5% (active)
7,Cc1ccc(-c2csc(NC3OC(=O)c4ccccc43)n2)cc1 (stereo not given),21.8% (active)
8,COc1ccc(NC(=O)CN2C(=O)COc3ccc(S(=O)(=O)N4CCOCC4)cc32)cc1,-5.3%
9,COc1ccc(-c2nc(SCC(=O)N3CCCC3)n[nH]2)cc1,-1.17%
10,COc1ccc(CC(=O)N2N=C(C)CC2(O)C(F)(F)F)cc1 (stereo not given),15.5%
11,CCOC(=O)C1CCN(C(=O)COc2cc(C)c(Br)c(C)c2)CC1,-0.76%
12,Cc1cc(=O)[nH]c(Nc2cccc(Br)c2)n1,-1.7%
13,Cc1nn2c3ccccc3nc2n(C)c1=O,-2.2%
14,COc1cc(OC)cc(C(=O)Nc2ccc(-c3nc4ccccc4o3)c(O)c2)c1,24.8% (active)
15,CC(=O)Oc1ccc2c(c1)C(=O)c1ccccc1C2=O,8.81%
16,CCN(C(=O)COc1ccc(C(=O)c2ccccc2)cc1)c1ccccc1,8.19%
17,Cc1scc(C(=O)NNC(=S)NCC(C)C)c1C,-0.894%
18,COc1ccc(CNC(=O)CCN2C(=O)c3ccccc3C2=O)cc1,-8.4%
19,Brc1ccc(-c2nnc(-c3ccccc3)o2)o1,30.6% (active)
20,O=C(Nn1cnnc1)c1ccc([N+](=O)[O-])cc1,-3.89%
21,CCCNC(=O)CCc1c(C)nc2c(c(C)nn2-c2ccccc2)c1C,-1.68%
22,COc1cnc(SCc2ccc(Cl)c(Cl)c2)nc1Cl,2.3%
23,C/C(N)=C(/C#N)C(=O)COC(=O)c1cc(-c2ccccc2)nc2ccc(Br)cc12,-2.32%
24,Cc1c(N=Nc2ccc(N(C)C)cc2)c(=O)n(-c2ccccc2)n1C,24.4% (active)

row,Structure (SMILES),max response
1,CC(C)CCN(C(=O)c1csnn1)C(C(=O)NC1CCCC1)c1ccccc1 (stereo not given),-2.45%
2,CCc1cc2c(=O)c(-c3ccc(F)cc3)c(C(F)(F)F)oc2cc1OCC(=O)O,-0.895%
3,O=C(CCC1CCCN(C(=O)Cc2ccc(F)cc2)C1)N1CCN(c2ccccn2)CC1 (stereo not given),-1.12%
4,Clc1cc(NC2CCCCC2)ncn1,3.36%
5,CCCCC(C(=O)NC(C)(C)C)N(Cc1ccccc1)C(=O)c1snc(C(N)=O)c1N (stereo not given),-0.829%
6,CCCc1ccc(OCCNC(=O)c2ccccc2Br)cc1,16.2% (active)
7,CN(C)c1ccc(-n2cccc2/C=C2/SC(=Nc3ccc(F)cc3)NC2=O)cc1,1.13%
8,Cc1ccc(-n2c(C)cc(/C=N\NC(=O)CC(=O)NC(C)C)c2C)cc1,-4.19%
9,Cc1nc2ccccc2c(-c2ccccc2)c1C(=O)c1ccccc1,-4.4%
10,CC(C)C(C)NC(=O)COc1ncnc2ccccc12 (stereo not given),-3.43%
11,Cc1nonc1C(=O)N/N=C/c1ccc(O)cc1,37.3% (active)
12,NS(=O)(=O)c1ccc(NC(=S)Nc2ccc(Br)c(Cl)c2)cc1,-1.56%
13,Cc1nnc(N/N=C/c2cccs2)[nH]c1=O,-2.07%
14,COc1ccccc1-n1c(C)nc2cc(C(=O)NCc3ccc4c(c3)OCO4)ccc21,5.54%
15,COc1cccc(-n2cc3c(c2-c2ccccc2)c(=O)n(C)c(=O)n3C)c1,57.2% (active)
16,COc1ccc(N(C(=O)CNC(=O)c2ccco2)C(C(=O)NCC2CCCO2)c2ccccc2)cc1Cl (stereo not given),-3.36%
17,CCCc1ccc(C(=O)[C@@H]2[C@@H](C(C)=O)N3c4ccc(F)cc4C=C[C@@H]3[C@@]23C(=O)Nc2ccccc23)cc1,-1.55%
18,CCC(C)(C)NC(=O)C(c1ccc(OC)cc1)N(C(=O)CCC(=O)Nc1cc(C)on1)c1ccc(OC)cc1OC (stereo not given),-1.05%
19,Cc1cc(C)n(CCNS(=O)(=O)c2ccc(Cl)cc2)n1,-1.13%
20,O=C(O)CCC(=O)Nc1ccc(OCC2CCCO2)cc1 (stereo not given),-3.29%
21,Cc1cc(OCC(=O)Nc2c(C)n(C)n(-c3ccccc3)c2=O)ccc1[N+](=O)[O-],1.26%
22,Cc1ccnc(NC(=O)C2CCN(S(=O)(=O)c3c(C)c(C)cc(C)c3C)CC2)c1,13.3% (active)
23,CC12CN(NC(=O)c3ccc(Cl)cc3)C3(C#N)CC1CCC23C (stereo not given),-3.78%
